# Assays:
# Test in all cases: PBM binding z-score (relative to random genomic background probes); higher = stronger binding; sequences stand for … in GC…GCGATTGACAGCGTAGAATGAAGG
# [1] = tested on: PPARg:RXRa DBDmut IVT, anti-RXR (DBD mutation: RXRa K156A/R161A, NR concentration 270 nM, RXRa partner concentration 90 nM)
# In short: (§1)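 Custom Agilent 4×180K protein-binding microarrays carried double-stranded probes, each with a 34-nt variable region. These regions held direct-repeat seeds, single-nucleotide variants, half-site ablations and random human genomic background sequences. Ligand-free nuclear receptor dimers were incubated on the arrays for 1 h, antibodies against each partner (one per run) detected binding, and scanned fluorescence was regression-normalized. Binding z-scores take the random background probes as reference.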
# [2] = tested on: PPARg:RXRa IVT, anti-PPARg (NR concentration 270 nM, RXRa partner concentration 90 nM)
# In short: as §1
# [3] = tested on: PPARg DBDmut:RXRa IVT, anti-PPARg (DBD mutation: PPARg1 K132A/R137A, NR concentration 270 nM, RXRa partner concentration 90 nM)
# In short: as §1
# [4] = tested on: PPARg DBDmut IVT, anti-PPARg (DBD mutation: PPARg1 K132A/R137A, NR concentration 270 nM)
# In short: as §1
# [5] = tested on: PPARg homodimer (NR concentration 180 nM)
# In short: as §1
# [6] = tested on: PXR:RXRa (NR concentration 270 nM, RXRa partner concentration 90 nM)
# In short: as §1
# [7] = tested on: PXR homodimer (NR concentration 270 nM)
# In short: as §1
# [8] = tested on: RARa:RXR (NR concentration 270 nM, RXRa partner concentration 90 nM)
# In short: as §1
# [9] = tested on: RARa homodimer (NR concentration 270 nM)
# In short: as §1
# [10] = tested on: RARb:RXRa (NR concentration 270 nM, RXRa partner concentration 90 nM)
# In short: as §1
# [11] = tested on: RARb homodimer (NR concentration 270 nM)
# In short: as §1
# [12] = tested on: RARg:RXRa (NR concentration 270 nM, RXRa partner concentration 90 nM)
# In short: as §1
# [13] = tested on: RARg homodimer (NR concentration 270 nM)
# In short: as §1
# [14] = tested on: RXRa DBDmut IVT, anti-RXR (DBD mutation: RXRa K156A/R161A, NR concentration 90 nM)
# In short: as §1
# [15] = tested on: RXRa homodimer (NR concentration 180 nM)
# In short: as §1
# [16] = tested on: THRa:RXRa (NR concentration 90 nM, RXRa partner concentration 90 nM)
# In short: as §1
# [17] = tested on: THRa homodimer (NR concentration 90 nM)
# In short: as §1
# [18] = tested on: VDR homodimer (NR concentration 270 nM)
# In short: as §1
Sequence,PBM binding z-score [1],PBM binding z-score [2],PBM binding z-score [3],PBM binding z-score [4],PBM binding z-score [5],PBM binding z-score [6],PBM binding z-score [7],PBM binding z-score [8],PBM binding z-score [9],PBM binding z-score [10],PBM binding z-score [11],PBM binding z-score [12],PBM binding z-score [13],PBM binding z-score [14],PBM binding z-score [15],PBM binding z-score [16],PBM binding z-score [17],PBM binding z-score [18]
CCAGACAGGTGAACGGTAACTCAGTCTGGTACGC,1.49,1.08,-0.573,-0.154,0.0136,-0.325,-0.355,-0.289,-0.204,0.99,0.435,0.292,0.535,-0.0435,0.416,0.0165,-0.646,-0.453
CCTACTGGGCCACGAAAGGTCTTTGATTCAGTGA,4.89,5.29,0.279,-0.311,0.598,0.109,-0.43,0.284,-0.304,0.791,1.03,0.285,0.261,-0.372,0.067,1.06,-0.141,-0.432
CCTTCCGGGTCACTCCAGGTTATAGCATCGGAGT,3.76,4.8,0.383,-0.795,1.88,4.83,0.335,3.65,0.518,3.77,3.42,4.34,3.95,1.2,4.33,5.19,2.37,1.77
CTCGAAAGGTCGTACTCAGGTGAGTATACCAAAC,1.03,1.95,0.751,1.1,2.32,3.69,0.0401,4.62,0.162,3.75,2.52,4.96,3.87,2.42,4.91,3.89,0.987,1.47
ACTAGTTGGCCAGCTGAGGTCACACACAATTCGG,0.715,1.85,0.578,0.0549,2.34,4.59,1.49,4.57,0.503,3.19,3.96,3.64,3.6,0.874,4.1,4.47,5.09,2.74
CCTCGGACGACAGAAGGTCAGAGCTGTCCGCTTT,-0.0338,-0.307,-1.28,-2.04,1.12,1.35,-0.144,2.01,-0.163,2.67,3.09,2.54,2.68,0.306,1.98,1.57,-0.117,0.204
CAAACTAGGTCACAGAGGTCAAAGACCGTGCGTA,8.39,9.08,7.99,2.78,5.75,6.86,10.2,7.44,2.59,5.37,5.43,7.3,7.86,3.1,7.71,4.68,2.81,6.4
GATGCTAGGTCAGGTTGGTCAGCTAACGGGTACG,1.91,2.23,-0.346,-0.425,1.67,0.452,0.0675,0.755,-0.108,3.46,3.1,2.37,3.92,0.468,1.16,1.92,0.898,0.958
ATCTCTAGGTAACTAAGTTCAGTGAATGCCGAAC,2.67,2.89,1.24,1.19,1.29,2.49,2.44,1.25,0.922,1.37,1.92,1.03,0.956,1.16,0.699,1.67,0.66,2.04
AGTAGCAGGCCAAGTTTGGGTCACTCAAACAAAG,0.369,1.17,-1.1,-1.36,0.195,0.663,-0.57,1.64,-0.486,1.72,2.22,2.3,1.7,-0.435,0.67,2.62,1.08,0.19
AACTCTAGGTAAAGTTCAGTGAAAGATCGATAGA,2.44,2.21,0.224,0.266,0.953,1.71,1.53,1.14,0.544,2.73,2.3,1.97,2.32,1.44,1.19,0.938,-0.396,1.64
CCGACTGGGGCAAGGTTACCATGACGCACAGCCA,2.69,3.49,-0.7,-0.368,0.811,0.221,-0.439,0.851,-0.183,1.62,1.41,1.07,1.09,-0.669,1.13,1.21,0.0571,-0.0501
AGAATGAGGTTAAGATAAGGGAAACAGAATACAT,2.37,2.34,1.82,1.35,1.38,1.12,0.744,1.8,1.27,1.83,1.07,2.11,1.69,0.785,2.6,2.71,1.05,0.183
ACTAGCAGGCTAAGGGTCACTCAAGATTAGTCCG,0.414,3.12,0.0604,-0.126,1.94,3.45,-0.319,4.56,0.291,3.47,3.89,3.88,3.65,0.904,4.18,2.6,-0.003,1.01
AGTCAAAGTTCACTAGGTAACGCAAGATTCAGCT,3.01,4.84,0.915,1.01,2.5,3.77,2.6,3.32,1.39,4.93,3.66,5.13,6.21,4.25,4.24,2.08,0.154,3.32
CATACTGGGCCACGAAAGGTCATTGATTCAGTGA,4.74,5.55,1.83,0.862,2.89,5.4,1.75,5.41,0.959,4.16,4.71,4.59,4.63,0.963,4.9,3.87,1.47,2.45
CCGACTAGGGCAGAAAGGTTACCATACCATCCGG,2.95,2.6,-0.185,-0.946,1.12,1.24,-0.00781,1.86,0.161,2.24,2.4,1.99,1.91,-0.271,1.92,1.21,-0.493,-0.0974
AGAATGAGGTTACCAAAGATCAGGGGAACGCTTG,3.68,3.55,0.871,0.161,0.699,1.59,-0.0783,2.04,0.232,2.18,1.08,2.1,1.75,1.25,2.79,2.87,0.753,0.0393
TCATGTAGATCAGCAGGTTAAGAAAGCTGGCCAA,1.87,0.284,-0.501,-0.804,0.238,0.193,0.00655,0.125,-0.0627,0.286,-0.0199,-0.0908,-0.0942,0.626,0.381,0.195,-0.553,-0.749
TTACCAAGGTGAAGGTCGATGATCCCTCTGTAGA,1.53,3.14,-0.416,-0.0425,0.524,0.883,0.0636,1.36,0.0108,2.11,1.64,1.22,1.39,-0.217,1.4,2.05,0.572,0.0587
CCTACTCGGCCAAGGTCATTGATCAGTCAAAGCA,1.8,1.68,-0.0349,-0.365,2.76,3.75,2.34,3.59,1.82,3.52,3.33,3.95,3.71,2.24,3.6,3.36,2.98,3.83
TCTGCTAGGTCAACCATGGTCAGCTAATCTGCTA,4.75,4.6,-0.545,-0.0168,1.65,2.47,-0.872,2.3,-0.434,4.21,3.53,4.4,5.7,1.05,3.24,3.78,1.03,-0.484
AGAACGAGGGCAGTGAGTTGATAGCACGGGTGGC,2.18,1.32,0.223,-0.247,-0.315,0.372,2,-0.326,-0.462,1.6,0.73,0.413,0.886,1.24,0.269,0.176,-0.413,2.23
CGAACTAGGTCATCCAGGATAGTGAATACATTGA,7.97,8.31,1.76,1.58,1.43,1.54,0.608,2.18,1.13,3.78,3.03,3.82,4.37,2.18,2.75,3.26,1.49,0.935
TCTTGTATATCAATAGAGGTTAAGAAAGTGCGCT,1.98,1.05,0.574,1.14,0.383,3,0.496,1.54,0.672,0.997,1.38,0.864,0.687,1.05,1.58,1.72,-0.0174,0.47
GCAGACAGTTGAAACGCAGGTAACTCAGGGTGGC,-0.661,-0.74,-1.02,-0.586,-0.714,-0.372,-0.779,0.0801,-0.512,-0.0972,-0.639,0.0568,-0.397,-0.408,0.339,0.919,-0.565,-0.832
ATCTCTAGGTAAATTTCAGTGAAAGATCGATAGA,1.2,1.5,1.22,1.58,0.671,0.0865,0.265,0.745,1.29,-0.125,-0.353,0.0563,0.241,0.179,0.137,0.356,-0.0111,0.034
AATAAAGGGTCACTAGGCCAGAGTAGGTACGAAT,4.52,6.06,1.89,1.25,2.96,3.13,0.43,4.07,1.9,5.16,4.18,5.83,6.43,2.48,5.89,2.82,0.263,2.36
ATCTCTATGTAAGACTCAGTTCAGTGAAGAACGC,-0.194,-0.197,0.298,1.3,0.674,0.52,1.01,0.0686,0.753,0.0321,0.277,-0.035,0.0537,0.294,-0.183,0.172,0.339,1.16

# Source: the supplement of paper PMC6555819
